Results as given in PubChem BioAssay (NCI).
“And” between values parts separate entries of the source, which are not always exact repeats. Identical values can stand only once. This is part of a sample that, as a whole, favours compounds with a hit. Of some 83,000 tested, about 20% had one in any assay.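 Results are percent growth after 48 hours of single-concentration exposure. 100 means growth as in untreated cells, lower positive values show inhibition; negative values down to -100 show cell death.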

Assays:
Test in all cases: NCI-60 one-dose screen, 48 h (100 = growth as untreated, 0 = no growth, -100 = all killed)
Conditions in all cases: 10 µM unless noted; active = growth percent below 10; inactive = the rest
NCI-H23 lung = test system: NCI-H23 lung
NCI-H226 lung = test system: NCI-H226 lung
NCI-H322M lung = test system: NCI-H322M lung
HOP-62 NSCLC = test system: HOP-62 NSCLC
NCI-H460 lung = test system: NCI-H460 lung
HOP-92 NSCLC = test system: HOP-92 NSCLC
NCI-H522 lung = test system: NCI-H522 lung
786-0 renal = test system: 786-0 renal
COLO 205 colon = test system: COLO 205 colon
DU-145 prostate = test system: DU-145 prostate
K-562 leukemia = test system: K-562 leukemia
MALME-3M melanoma = test system: MALME-3M melanoma
MDA-MB-231 breast = test system: MDA-MB-231 breast
RXF 393 renal = test system: RXF 393 renal
SF-268 CNS = test system: SF-268 CNS
SF-295 CNS = test system: SF-295 CNS
SF-539 CNS = test system: SF-539 CNS
UACC-257 melanoma = test system: UACC-257 melanoma
M14 melanoma = test system: M14 melanoma
A549/ATCC NSCLC = test system: A549/ATCC NSCLC

Measured: growth

Cc1cc2ccccc2c2cc3ccccc3cc12
inactive: NCI-H23 lung 94.9% | NCI-H226 lung 68.4% | NCI-H322M lung 85.9% | HOP-62 NSCLC 85.6% | NCI-H460 lung 89.2% | HOP-92 NSCLC 99% | NCI-H522 lung 81% | 786-0 renal 110% | COLO 205 colon 79.4% | DU-145 prostate 107% | K-562 leukemia 95.4% | MALME-3M melanoma 86.9% | MDA-MB-231 breast 79.9% | RXF 393 renal 97.7% | SF-268 CNS 100% | SF-295 CNS 96.9% | SF-539 CNS 92.6% | UACC-257 melanoma 99.6% | M14 melanoma 85.1%

c1ccc2c[n+](Cc3ccc4ccccc4n3)ccc2c1
inactive: NCI-H23 lung 69.1% | NCI-H226 lung 85.8% | NCI-H322M lung 104% | HOP-62 NSCLC 80.1% | NCI-H460 lung 88.4% | HOP-92 NSCLC 56% | NCI-H522 lung 84.9% | A549/ATCC NSCLC 65.5% | 786-0 renal 95.3% | COLO 205 colon 46.5% | DU-145 prostate 99.8% | K-562 leukemia 63.8% | MALME-3M melanoma 75.7% | MDA-MB-231 breast 89.4% | RXF 393 renal 91% | SF-268 CNS 85.7% | SF-295 CNS 91.4% | SF-539 CNS 82.5% | UACC-257 melanoma 56% | M14 melanoma 72.3%

COCCCNC1=C(C#N)C(=O)NC(c2cccs2)S1 (stereo unspecified)
inactive: NCI-H23 lung 104% | NCI-H226 lung 98.4% | NCI-H322M lung 95.4% | HOP-62 NSCLC 99.9% | NCI-H460 lung 99.2% | HOP-92 NSCLC 107% | NCI-H522 lung 127% | A549/ATCC NSCLC 103% | 786-0 renal 106% | COLO 205 colon 110% | DU-145 prostate 107% | K-562 leukemia 153% | MALME-3M melanoma 104% | MDA-MB-231 breast 106% | RXF 393 renal 96.9% | SF-268 CNS 104% | SF-295 CNS 96.4% | SF-539 CNS 85.2% | UACC-257 melanoma 111% | M14 melanoma 110%

CC1(C)OC(=O)C(=Cc2ccc(C#N)cc2)C(=O)O1
inactive: NCI-H23 lung 104% | NCI-H226 lung 92.6% | NCI-H322M lung 113% and 103% | HOP-62 NSCLC 90.6% and 114% | NCI-H460 lung 107% and 101% | HOP-92 NSCLC 87.9% | NCI-H522 lung 79% and 103% | 786-0 renal 104% and 98.1% | COLO 205 colon 103% and 105% | DU-145 prostate 109% and 107% | K-562 leukemia 101% and 96.7% | MALME-3M melanoma 110% and 99.3% | MDA-MB-231 breast 113% and 123% | RXF 393 renal 102% | SF-268 CNS 104% and 102% | SF-295 CNS 103% and 97.7% | SF-539 CNS 111% and 105% | UACC-257 melanoma 72.2% and 96.3% | M14 melanoma 106% and 105%

CCC(=O)Oc1ccc(OCc2ccccc2)cc1
inactive: NCI-H23 lung 85.5% and 83.8% | NCI-H226 lung 104% and 103% | NCI-H322M lung 120% and 92.3% | HOP-62 NSCLC 107% and 94.8% | NCI-H460 lung 99.4% and 93.7% | HOP-92 NSCLC 89.1% | NCI-H522 lung 88.3% and 77% | 786-0 renal 81.5% and 79.6% | COLO 205 colon 124% and 113% | DU-145 prostate 96.9% and 88.9% | K-562 leukemia 86% and 88.4% | MALME-3M melanoma 107% and 86.6% | MDA-MB-231 breast 60.1% and 68.4% | RXF 393 renal 94% and 100% | SF-268 CNS 75% and 85.5% | SF-295 CNS 95.4% and 75.9% | SF-539 CNS 56.2% and 65.3% | UACC-257 melanoma 130% and 108% | M14 melanoma 101% and 77.3%

CC1=CC(=O)c2cccc(NC3=NCCO3)c21
inactive: NCI-H23 lung 100% | NCI-H226 lung 94.2% | NCI-H322M lung 99.4% | HOP-62 NSCLC 84.9% | NCI-H460 lung 107% | HOP-92 NSCLC 77.6% | NCI-H522 lung 87.8% | 786-0 renal 91.9% | COLO 205 colon 102% | DU-145 prostate 108% | K-562 leukemia 82.4% | MALME-3M melanoma 93.4% | MDA-MB-231 breast 102% | RXF 393 renal 117% | SF-268 CNS 100% | SF-295 CNS 95.1% | SF-539 CNS 95.7% | UACC-257 melanoma 94.2% | M14 melanoma 97.1%

Cc1ccc2cccc([N+](=O)[O-])c2n1
inactive: NCI-H23 lung 108% and 95% | NCI-H226 lung 101% | NCI-H322M lung 110% and 90.5% | HOP-62 NSCLC 103% and 95.1% | NCI-H460 lung 117% and 107% | HOP-92 NSCLC 123% and 96.2% | NCI-H522 lung 90.2% and 93.8% | A549/ATCC NSCLC 103% and 104% | 786-0 renal 118% and 98.3% | COLO 205 colon 104% and 106% | DU-145 prostate 116% and 109% | K-562 leukemia 91% and 88.7% | MALME-3M melanoma 99.1% and 108% | MDA-MB-231 breast 107% and 104% | RXF 393 renal 119% and 110% | SF-268 CNS 103% | SF-295 CNS 108% and 110% | SF-539 CNS 105% and 103% | UACC-257 melanoma 102% and 107% | M14 melanoma 121% and 97.9%
